Assay outcomes from PubChem BioAssay.
BoNT-F LC inh – inhibitors of Botulinum neurotoxin F light chain protease | Multiplex microsphere protease cleavage assay, flow cytometry | inhibition, % at 10 µM | hit rate 0.22% among 360,000; in the data active = inhibition above about 35%, passing the limit was not always enough; inconclusive = no clear call, values can overlap the other calls
Mtb FBA inh – Mtb fructose-bisphosphate aldolase inhibition | purified M. tuberculosis FBA, fluorescence read-out | inhibition, % at 1 µM | hit rate 2.3% among 360,000; in the data active = inhibition above about 27%
Anthrax LF inh2 – inhibitors of Bacillus anthracis lethal factor protease; multiplex microsphere protease cleavage assay, LF; inhibition, % at 10 µM; hit rate 0.12% among 360,000; AID 588501
Target sequence (P15917 whole entry, looked up): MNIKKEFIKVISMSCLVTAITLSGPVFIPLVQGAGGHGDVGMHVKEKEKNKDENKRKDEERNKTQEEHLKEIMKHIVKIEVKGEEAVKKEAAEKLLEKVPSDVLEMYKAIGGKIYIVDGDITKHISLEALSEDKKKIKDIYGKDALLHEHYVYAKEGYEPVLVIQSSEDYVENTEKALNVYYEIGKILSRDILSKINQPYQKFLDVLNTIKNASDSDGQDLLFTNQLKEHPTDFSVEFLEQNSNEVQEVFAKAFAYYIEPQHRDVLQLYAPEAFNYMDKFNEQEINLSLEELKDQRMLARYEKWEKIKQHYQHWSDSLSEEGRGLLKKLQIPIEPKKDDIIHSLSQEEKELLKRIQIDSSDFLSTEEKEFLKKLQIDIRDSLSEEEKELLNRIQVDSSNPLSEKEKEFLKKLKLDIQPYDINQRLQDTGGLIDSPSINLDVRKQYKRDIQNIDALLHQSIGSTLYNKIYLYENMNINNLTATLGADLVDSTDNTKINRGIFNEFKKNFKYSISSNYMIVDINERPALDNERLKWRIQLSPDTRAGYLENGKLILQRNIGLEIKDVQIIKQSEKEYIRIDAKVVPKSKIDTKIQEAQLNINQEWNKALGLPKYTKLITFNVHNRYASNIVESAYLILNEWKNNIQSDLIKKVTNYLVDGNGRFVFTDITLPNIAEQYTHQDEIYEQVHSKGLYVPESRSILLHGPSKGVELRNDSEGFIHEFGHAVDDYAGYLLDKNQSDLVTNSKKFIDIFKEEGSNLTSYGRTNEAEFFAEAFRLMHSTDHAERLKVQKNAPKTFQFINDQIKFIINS
GDH-TPI inh – counter-screen for M. tuberculosis FBA inhibitors: GDH-TPI coupled enzymes; GDH-TPI coupled enzyme counterscreen, NADH absorbance; inhibition, % at 4.8 µM; hit rate 1.2% among 360,000; in the data active = inhibition above about 30%
Autofluor counter – counter-screen for toxin protease inhibitors: compound fluorescence. compound autofluorescence counterscreen, microsphere flow cytometry; stronger effect = higher value. hit rate 3.1% among 360,000. AID 624483. fluorescence intensity (test concentration not listed); in the data active = fluorescence intensity above about 16000; inconclusive = no clear call, values can overlap the other calls
BoNT-A LC inh2 – inhibitors of Botulinum neurotoxin A light chain protease; hit rate 0.17% among 360,000; multiplex microsphere protease substrate cleavage, flow cytometry; inhibition, % at 10 µM; AID 588499
Numbers stand for hits; – = inactive; ? = inconclusive; · = no result shown. Most compounds without a hit are left out; they make up all but 6.7% or so of the library. Cut-off read from the data, not from the text of the source, unless noted: active = inhibition above about 30%; inconclusive = no clear call, values can overlap the other calls; inactive = below that.

SMILES | BoNT-F LC inh | Mtb FBA inh | Anthrax LF inh2 | GDH-TPI inh | Autofluor counter | BoNT-A LC inh2
Cn1c(=O)c2c(nc(Br)n2CC(=O)C23CC4CC(CC(C4)C2)C3)n(C)c1=O | – | – | – | – | 16360 | –
Cc1nn(-c2ccccc2)c(C)c1/C=N/n1c(-c2ccccc2Br)n[nH]c1=S | ? | – | – | – | – | –
Cc1ccc(S(=O)(=O)N2CCN(c3nn(C)c(=O)n(C)c3=O)CC2)cc1C | – | – | – | – | – | –
O=C(Nc1ccccc1)N(CCCN1CCOCC1)Cc1ccccc1F | – | – | – | – | – | –
C#CCNc1c(C)c(C)nc2ncnn12 | – | – | – | – | 24659 | –
O=C(N[C@H]1C/C=C\C[C@@H](CC(=O)N(CCO)Cc2ccccc2)C(=O)N2CCC[C@@H]2COC1=O)OCC1c2ccccc2-c2ccccc21 | – | – | – | – | – | –
COCCCNC(=O)c1cc(OC)c(OC)c(OC)c1 | – | – | – | – | – | –
O=C(Nc1nc2ccc(S(=O)(=O)N3CCCC3)cc2s1)c1ccco1 | – | – | – | 39 | – | –
O=C(CSc1nnc(-c2cccs2)n1-c1ccccc1)N1CCCC1 | – | – | – | – | 21472 | –
O=S(=O)(c1ccc(Cl)cc1Br)N1CCCCC1 | – | – | – | – | 20568 | –
O=C(CCn1c(=S)oc2ccccc21)Nc1ccc(F)cc1 | – | – | – | – | – | –
COc1ccc(NC(=O)c2c(OC)cccc2OC)c(OC)c1 | – | – | – | – | 16438 | –
CCN(CC)S(=O)(=O)c1cccc(NC(=O)COC(=O)c2ccc(Br)o2)c1 | – | – | – | – | – | –
O=C(c1ccccc1)n1ccn(-c2ccccc2)c1=S | – | – | – | – | 19357 | ?
CC(=O)c1nc2ccccc2n1S(=O)(=O)c1ccc(Cl)cc1 | – | – | – | – | 18292 | ?
O=C(O)c1ccc(N/N=C/c2ccc(F)c(F)c2)cc1 | – | – | – | 58.3 | – | –
CN1C(=O)NC(=O)[C@]2(Cc3ccccc3N3CCN(c4ccccc4)CC32)C1=O (stereo partly drawn) | – | – | – | – | 16912 | –
Cc1cc(-n2c(SCC(=O)NCc3cccs3)nc3n[nH]c(C)c3c2=N)ccc1Cl | – | – | – | – | 23384 | –
COc1ccc(/C=C2\NC(=O)C(C=NCc3ccccc3)=C2O)cc1 | – | – | – | – | – | –
CC(C)CNC(=O)C(=O)N/N=C/c1cccs1 | – | – | – | – | 18172 | –
COc1ccc(NC(=O)c2noc(C(C)C)c2[N+](=O)[O-])cc1 | – | – | – | – | – | –
COC(=O)C1=C(c2cccc(OCc3ccccc3)c2)C[C@@H]2CC[C@H]1N2C(=O)NCCN1CCOCC1 | – | – | – | – | – | –
CCNc1nc(NCC)n2c(SCC(=O)Nc3ccccc3)nnc2n1 | – | – | – | – | – | –
CC(=O)Nc1ccc(NC(=O)C(=O)c2cn(CC(=O)N3CCCC3)c3ccccc23)cc1 | – | – | – | – | – | –
Oc1ccc(/C=N/Nc2cc(N3CCCC3)nc(N3CCCC3)n2)cc1 | – | – | – | – | – | –
SMILES | BoNT-F LC inh | Mtb FBA inh | Anthrax LF inh2 | GDH-TPI inh | Autofluor counter | BoNT-A LC inh2
CCOC(=O)C1(C)/C(=N/Nc2ccc(Cl)cc2)C(=O)C(=O)N1c1ccccc1 (stereo not drawn) | – | – | – | – | – | –
CCOC(=O)COc1ccc(S(=O)(=O)Nc2ccc(C)cc2)cc1 | – | – | – | – | 20911 | ?
CNC(=S)NN=C(C)c1ccc(OC)cc1O | – | – | – | 39.0 | – | –
CC1CCCN(C(=O)C2c3ccccc3C(=O)N3CCc4ccccc4C23)C1 (stereo not drawn) | – | – | – | – | 23724 | –
N#Cc1ccc(COC(=O)c2ccc3c(=O)[nH]c(CN4CCOCC4)nc3c2)cc1 | – | – | – | – | 23349 | –
O=C(NC(Cc1ccccc1)C(=O)O)c1ccc(S(=O)(=O)N2CCOCC2)cc1 (stereo not drawn) | – | – | – | – | 19429 | –
CN1CCN(C(=O)c2cc(S(=O)(=O)Nc3ccccc3F)c(Cl)cc2Cl)CC1 | – | – | – | – | – | –
Cc1ccc(C23CC4CC(CC(NC(=O)NC(C)(C)CO)(C4)C2)C3)cc1 | – | – | – | – | 22797 | –
COc1cccc(/C=C/c2ccccn2)c1O | – | – | – | – | 24116 | –
CCOC(=O)C(C)Sc1nnc2n1C(C)(C)Cc1ccccc1-2 (stereo not drawn) | – | – | – | – | 24062 | ?
CC(C)(C)c1nnc(NC(=O)CN2C(=O)C3C4C=CC(C4)C3C2=O)s1 (stereo not drawn) | – | – | – | – | – | –
O=C(N/N=C/c1cccnc1)c1cc2ccccc2o1 | – | – | – | 31 | – | –
O=C1CCCN1c1ccc(S(=O)(=O)NCc2ccco2)cc1 | – | – | – | – | – | –
CSc1ncccc1C(=O)OCC(=O)N(C)c1c(N)n(Cc2ccccc2)c(=O)[nH]c1=O | – | – | – | – | ? | –
O=C(Cc1ccccc1)N1CCC(c2nc3ccccc3[nH]2)CC1 | – | – | – | – | – | –
COc1cc(-c2cn[nH]c2N)cc(OC)c1OC | – | – | – | – | 21444 | ?
CN1CCc2c(sc3c2C(=O)NC(c2cccs2)N3)C1 (stereo not drawn) | – | – | – | – | – | –
CNc1cncc(-c2ccc(O)cc2C)n1 | – | – | – | – | – | –
N#C/C(=C(/O)CSc1n[nH]c(N)n1)c1nc2ccccc2[nH]1 | – | – | – | 31.6 | – | –
COc1ccc(-c2cc(C(=O)N(C)CC(=O)Nc3cccc(F)c3)c3ccccc3n2)cc1OC | – | – | – | – | – | –
CCc1cccc2c(C(=O)CSc3nncn3-c3ccc(OC)cc3)c[nH]c12 | – | – | – | – | – | –
Nc1nnc(-c2ccccc2)s1 | – | – | – | – | 23348 | –
COc1cc(/C=N/NC(=O)c2cc(-c3c(C)nn(-c4ccccc4)c3C)n[nH]2)ccc1O | – | – | – | 33 | – | –
CCOc1ccccc1NC(=O)/C(C#N)=C/c1cccnc1 | – | – | – | – | – | –
CC(=O)N1CCCc2cc(S(=O)(=O)N3CCCC(C(=O)N4CCN(c5cc(C)ccc5C)CC4)C3)ccc21 (stereo not drawn) | – | – | – | – | – | –
SMILES | BoNT-F LC inh | Mtb FBA inh | Anthrax LF inh2 | GDH-TPI inh | Autofluor counter | BoNT-A LC inh2
Cc1c(C(=O)/C=C/N(C)C)nnn1-c1ccc(Cl)c(Cl)c1 | ? | – | – | 42 | – | –
COc1ccc(N2CCN(c3nc(NCCc4ccc(OC)c(OC)c4)nc(OC)n3)CC2)cc1 | – | – | – | – | 22889 | ?
O=S(=O)(c1ccccc1)c1nc(-c2ccco2)oc1NCCCN1CCOCC1 | – | – | – | – | – | –
CCCCc1cc(=O)oc2cc(OC(C)C(=O)NCc3ccccn3)c(Cl)cc12 (stereo not drawn) | – | – | – | – | – | –
CCOc1ccc(-c2nnn(CC(=O)Nc3ccccc3OC)n2)cc1OCC | – | – | – | – | – | –
Cc1ccc(C(C(=O)NCC2CCCO2)N(C(=O)c2snc(C(N)=O)c2N)c2ccccc2)o1 (stereo not drawn) | – | – | – | – | – | –
O=C(CSc1nnc(-c2ccc(S(=O)(=O)N3CCCC3)cc2)o1)NCC1CCCO1 (stereo not drawn) | – | – | – | – | – | –
